Measurements as given in PMC7862700, “An all-to-all approach to the identification of sequence-specific readers for epigenetic DNA modifications on cytosine”.

Tests used:
Assay in all cases: DAPPL (digital affinity profiling via proximity ligation, sequencing); 10 mM Tris-HCl pH 7.5, 50 mM NaCl, 1 mM DTT, 4% glycerol, room temperature, 30 min; GST-TFs on glutathione beads, 16-mer random dsDNA library, 0.1% formaldehyde crosslink after washing; high values mean tight binding
[1] = target: T1, FEV (Homo sapiens, UniProt Q99581 1-238); conditions: protein: recombinant; tags: N-terminal GST; dsDNA, one strand shown
T1 sequence: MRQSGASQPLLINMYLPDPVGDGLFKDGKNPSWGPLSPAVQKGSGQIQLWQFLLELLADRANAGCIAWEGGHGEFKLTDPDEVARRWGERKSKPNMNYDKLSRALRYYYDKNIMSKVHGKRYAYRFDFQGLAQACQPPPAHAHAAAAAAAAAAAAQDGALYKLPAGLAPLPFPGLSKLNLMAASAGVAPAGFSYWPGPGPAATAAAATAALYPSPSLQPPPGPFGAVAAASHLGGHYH
In short: (§1)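 Yeast served to express human transcription factors as GST fusions, which were then captured on glutathione beads and labelled with DNA barcodes. Pooled with a tag-only sample, they were incubated with 200 nmole of a 16-mer random double-stranded DNA library for 30 min at room temperature in Tris/NaCl/DTT/glycerol buffer, washed, crosslinked with 0.1% formaldehyde, ligated by proximity, amplified by PCR and sequenced. Dividing each hexamer's read frequency for a factor by its frequency for the tag-only sample gives the binding signal.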

[2] = target: ETV5 (Homo sapiens, UniProt P41161 1-510); conditions: protein: recombinant; tags: N-terminal GST; dsDNA, one strand shown
ETV5, sequence (P41161 whole entry): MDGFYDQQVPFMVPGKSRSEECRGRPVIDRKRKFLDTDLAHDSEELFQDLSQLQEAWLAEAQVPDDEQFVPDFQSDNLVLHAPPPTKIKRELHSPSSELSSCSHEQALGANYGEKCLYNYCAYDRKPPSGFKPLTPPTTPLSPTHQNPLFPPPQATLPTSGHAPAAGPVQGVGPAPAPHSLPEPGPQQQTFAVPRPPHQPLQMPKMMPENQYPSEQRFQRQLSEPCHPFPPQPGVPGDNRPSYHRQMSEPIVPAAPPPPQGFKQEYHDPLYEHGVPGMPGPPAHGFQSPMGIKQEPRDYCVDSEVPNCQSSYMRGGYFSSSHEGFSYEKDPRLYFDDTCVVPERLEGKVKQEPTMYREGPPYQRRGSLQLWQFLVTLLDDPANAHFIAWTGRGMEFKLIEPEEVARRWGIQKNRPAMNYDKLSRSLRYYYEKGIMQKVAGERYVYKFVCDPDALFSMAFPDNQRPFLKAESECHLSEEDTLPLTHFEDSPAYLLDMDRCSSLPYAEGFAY
In short: as §1

[3] = target: HSF1 (Homo sapiens, UniProt Q00613 1-529); conditions: protein: recombinant; tags: N-terminal GST; chain copies: 3; dsDNA, one strand shown
HSF1, sequence (Q00613 whole entry): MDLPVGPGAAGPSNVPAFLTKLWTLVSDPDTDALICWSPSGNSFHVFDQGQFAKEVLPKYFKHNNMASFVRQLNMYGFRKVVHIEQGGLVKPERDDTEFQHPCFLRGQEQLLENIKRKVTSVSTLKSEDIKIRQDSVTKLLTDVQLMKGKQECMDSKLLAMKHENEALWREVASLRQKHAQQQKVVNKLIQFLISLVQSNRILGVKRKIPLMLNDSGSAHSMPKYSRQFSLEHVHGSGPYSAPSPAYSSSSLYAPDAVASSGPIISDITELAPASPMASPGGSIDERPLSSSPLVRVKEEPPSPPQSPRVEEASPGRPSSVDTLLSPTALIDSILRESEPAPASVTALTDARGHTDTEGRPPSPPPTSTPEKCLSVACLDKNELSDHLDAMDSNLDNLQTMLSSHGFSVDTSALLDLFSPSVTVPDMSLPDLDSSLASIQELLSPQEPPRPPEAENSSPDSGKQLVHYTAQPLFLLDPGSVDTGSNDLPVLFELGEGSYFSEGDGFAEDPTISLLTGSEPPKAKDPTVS
In short: as §1

[4] = target: T2, SPIC (Homo sapiens, UniProt Q8N5J4 1-248); conditions: protein: recombinant; tags: N-terminal GST; dsDNA, one strand shown
T2 sequence: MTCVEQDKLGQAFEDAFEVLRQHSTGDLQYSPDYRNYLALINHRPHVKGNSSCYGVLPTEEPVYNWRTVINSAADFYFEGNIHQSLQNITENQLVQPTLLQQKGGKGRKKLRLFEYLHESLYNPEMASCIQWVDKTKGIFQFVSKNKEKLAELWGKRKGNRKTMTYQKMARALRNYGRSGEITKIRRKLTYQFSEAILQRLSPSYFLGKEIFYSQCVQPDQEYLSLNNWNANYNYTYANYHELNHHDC
In short: as §1

[5] = target: ELF4 (Homo sapiens, UniProt Q99607 1-663); conditions: protein: recombinant; tags: N-terminal GST; dsDNA, one strand shown
ELF4, sequence (Q99607 whole entry): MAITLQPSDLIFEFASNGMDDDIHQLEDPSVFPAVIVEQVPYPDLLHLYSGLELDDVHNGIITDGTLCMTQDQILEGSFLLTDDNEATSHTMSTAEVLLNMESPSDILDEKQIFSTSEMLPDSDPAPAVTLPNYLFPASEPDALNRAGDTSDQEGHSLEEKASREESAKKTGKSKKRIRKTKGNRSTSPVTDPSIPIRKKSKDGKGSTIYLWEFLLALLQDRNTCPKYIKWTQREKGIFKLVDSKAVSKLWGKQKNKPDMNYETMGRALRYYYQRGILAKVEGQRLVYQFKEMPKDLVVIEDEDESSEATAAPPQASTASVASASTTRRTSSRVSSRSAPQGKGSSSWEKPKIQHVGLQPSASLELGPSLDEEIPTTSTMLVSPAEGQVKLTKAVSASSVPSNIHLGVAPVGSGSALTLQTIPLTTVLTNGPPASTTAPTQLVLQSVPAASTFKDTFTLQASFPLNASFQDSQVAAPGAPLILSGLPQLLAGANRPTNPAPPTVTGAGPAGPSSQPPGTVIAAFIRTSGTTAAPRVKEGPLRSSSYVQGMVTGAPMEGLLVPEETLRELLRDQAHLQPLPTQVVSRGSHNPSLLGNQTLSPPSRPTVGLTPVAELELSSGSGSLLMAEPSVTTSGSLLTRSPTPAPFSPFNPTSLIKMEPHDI
In short: as §1

[6] = target: T3, ELK4 (Homo sapiens, UniProt P28324-2 1-405); conditions: protein: recombinant; tags: N-terminal GST; dsDNA, one strand shown
T3 sequence: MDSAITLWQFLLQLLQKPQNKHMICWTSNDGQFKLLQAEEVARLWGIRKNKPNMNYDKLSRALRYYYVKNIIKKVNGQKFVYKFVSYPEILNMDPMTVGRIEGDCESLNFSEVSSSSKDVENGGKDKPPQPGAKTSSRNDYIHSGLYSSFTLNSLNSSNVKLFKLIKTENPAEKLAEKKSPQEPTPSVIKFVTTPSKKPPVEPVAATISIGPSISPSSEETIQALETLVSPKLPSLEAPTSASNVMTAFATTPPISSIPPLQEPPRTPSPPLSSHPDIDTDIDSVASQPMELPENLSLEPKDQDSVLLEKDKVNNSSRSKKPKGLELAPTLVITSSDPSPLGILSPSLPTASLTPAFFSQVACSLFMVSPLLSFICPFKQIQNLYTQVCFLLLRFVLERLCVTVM
In short: as §1

[7] = target: T4, ETV2 (Homo sapiens, UniProt O00321 1-342); conditions: protein: recombinant; tags: N-terminal GST; dsDNA, one strand shown
T4 sequence: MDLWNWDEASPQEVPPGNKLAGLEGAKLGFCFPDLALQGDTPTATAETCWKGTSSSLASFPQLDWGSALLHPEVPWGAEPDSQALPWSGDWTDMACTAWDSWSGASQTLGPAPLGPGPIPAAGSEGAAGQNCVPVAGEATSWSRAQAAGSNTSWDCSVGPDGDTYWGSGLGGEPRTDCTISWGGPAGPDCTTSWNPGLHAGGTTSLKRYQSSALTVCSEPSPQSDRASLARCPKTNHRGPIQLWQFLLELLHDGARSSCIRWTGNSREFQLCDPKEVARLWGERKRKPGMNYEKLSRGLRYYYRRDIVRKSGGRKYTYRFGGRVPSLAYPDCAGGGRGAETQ
In short: as §1

[8] = target: T5, ELF3 (Homo sapiens, UniProt P78545 1-371); conditions: protein: recombinant; tags: N-terminal GST; dsDNA, one strand shown
T5 sequence: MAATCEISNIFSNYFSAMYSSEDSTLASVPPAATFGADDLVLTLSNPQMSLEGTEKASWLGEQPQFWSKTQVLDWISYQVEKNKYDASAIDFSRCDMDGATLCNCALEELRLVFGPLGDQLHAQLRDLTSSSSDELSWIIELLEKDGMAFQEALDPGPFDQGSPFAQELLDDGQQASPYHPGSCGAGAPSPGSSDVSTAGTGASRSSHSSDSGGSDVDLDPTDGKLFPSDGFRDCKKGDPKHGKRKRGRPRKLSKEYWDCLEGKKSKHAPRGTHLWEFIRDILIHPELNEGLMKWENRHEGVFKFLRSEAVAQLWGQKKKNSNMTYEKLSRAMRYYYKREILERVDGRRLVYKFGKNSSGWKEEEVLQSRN
In short: as §1

[9] = target: CRX (Homo sapiens, UniProt O43186 1-299); conditions: protein: recombinant; tags: N-terminal GST; dsDNA, one strand shown
CRX, sequence (O43186 whole entry): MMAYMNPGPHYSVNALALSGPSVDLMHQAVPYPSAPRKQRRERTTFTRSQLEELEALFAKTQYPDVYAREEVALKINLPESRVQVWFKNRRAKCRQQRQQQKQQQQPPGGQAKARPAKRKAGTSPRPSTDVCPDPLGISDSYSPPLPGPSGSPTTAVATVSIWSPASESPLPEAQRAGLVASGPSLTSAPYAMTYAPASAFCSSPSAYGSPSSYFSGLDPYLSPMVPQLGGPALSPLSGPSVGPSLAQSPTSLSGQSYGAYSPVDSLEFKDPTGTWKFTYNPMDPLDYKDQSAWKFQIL
In short: as §1

[10] = target: ETV1 (Homo sapiens, UniProt P50549 1-477); conditions: protein: recombinant; tags: N-terminal GST; dsDNA, one strand shown
ETV1, sequence (P50549 whole entry): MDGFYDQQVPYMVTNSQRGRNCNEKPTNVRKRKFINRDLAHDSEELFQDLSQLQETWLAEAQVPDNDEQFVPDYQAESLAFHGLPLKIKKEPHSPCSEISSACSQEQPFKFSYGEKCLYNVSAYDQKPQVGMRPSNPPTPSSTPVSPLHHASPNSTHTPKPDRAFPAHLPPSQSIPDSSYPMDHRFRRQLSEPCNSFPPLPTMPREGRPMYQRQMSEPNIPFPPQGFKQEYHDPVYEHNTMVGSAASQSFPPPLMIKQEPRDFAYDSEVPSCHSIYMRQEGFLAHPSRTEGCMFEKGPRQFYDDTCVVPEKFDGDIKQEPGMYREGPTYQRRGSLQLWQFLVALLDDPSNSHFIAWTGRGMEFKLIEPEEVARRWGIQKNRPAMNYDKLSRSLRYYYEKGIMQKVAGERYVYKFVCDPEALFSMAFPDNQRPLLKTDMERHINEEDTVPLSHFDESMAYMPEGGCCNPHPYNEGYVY
In short: as §1

[11] = target: T6, ERF (Homo sapiens, UniProt P50548 1-548); conditions: protein: recombinant; tags: N-terminal GST; dsDNA, one strand shown
T6 sequence: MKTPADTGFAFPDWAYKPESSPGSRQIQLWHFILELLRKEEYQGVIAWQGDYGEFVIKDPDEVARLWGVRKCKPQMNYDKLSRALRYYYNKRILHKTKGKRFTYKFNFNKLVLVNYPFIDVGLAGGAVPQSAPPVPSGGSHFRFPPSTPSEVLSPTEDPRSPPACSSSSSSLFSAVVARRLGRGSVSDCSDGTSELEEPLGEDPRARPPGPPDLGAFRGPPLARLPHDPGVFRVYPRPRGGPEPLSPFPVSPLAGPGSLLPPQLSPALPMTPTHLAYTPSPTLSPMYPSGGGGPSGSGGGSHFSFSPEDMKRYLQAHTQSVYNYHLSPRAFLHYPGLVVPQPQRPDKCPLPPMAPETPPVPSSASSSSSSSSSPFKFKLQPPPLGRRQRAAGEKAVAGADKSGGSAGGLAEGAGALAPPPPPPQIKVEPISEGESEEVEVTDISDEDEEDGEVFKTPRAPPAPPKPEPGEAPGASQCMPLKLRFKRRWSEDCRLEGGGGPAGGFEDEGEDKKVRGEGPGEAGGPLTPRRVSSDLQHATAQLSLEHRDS
In short: as §1

[12] = target: T7, ETV3L (Homo sapiens, UniProt Q6ZN32 1-361); conditions: protein: recombinant; tags: N-terminal GST; dsDNA, one strand shown
T7 sequence: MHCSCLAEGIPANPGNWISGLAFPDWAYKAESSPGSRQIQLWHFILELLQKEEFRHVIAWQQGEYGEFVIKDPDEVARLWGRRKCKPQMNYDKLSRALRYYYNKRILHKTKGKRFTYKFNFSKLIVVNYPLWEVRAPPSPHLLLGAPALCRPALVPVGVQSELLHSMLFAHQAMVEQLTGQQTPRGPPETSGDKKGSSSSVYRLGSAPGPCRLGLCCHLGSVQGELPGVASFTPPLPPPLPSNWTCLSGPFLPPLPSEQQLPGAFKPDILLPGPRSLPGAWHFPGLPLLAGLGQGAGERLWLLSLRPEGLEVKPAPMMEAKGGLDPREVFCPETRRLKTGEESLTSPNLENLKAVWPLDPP
In short: as §1

[13] = target: T8, ETS2 (Homo sapiens, UniProt P15036 1-469); conditions: protein: recombinant; tags: N-terminal GST; dsDNA, one strand shown
T8 sequence: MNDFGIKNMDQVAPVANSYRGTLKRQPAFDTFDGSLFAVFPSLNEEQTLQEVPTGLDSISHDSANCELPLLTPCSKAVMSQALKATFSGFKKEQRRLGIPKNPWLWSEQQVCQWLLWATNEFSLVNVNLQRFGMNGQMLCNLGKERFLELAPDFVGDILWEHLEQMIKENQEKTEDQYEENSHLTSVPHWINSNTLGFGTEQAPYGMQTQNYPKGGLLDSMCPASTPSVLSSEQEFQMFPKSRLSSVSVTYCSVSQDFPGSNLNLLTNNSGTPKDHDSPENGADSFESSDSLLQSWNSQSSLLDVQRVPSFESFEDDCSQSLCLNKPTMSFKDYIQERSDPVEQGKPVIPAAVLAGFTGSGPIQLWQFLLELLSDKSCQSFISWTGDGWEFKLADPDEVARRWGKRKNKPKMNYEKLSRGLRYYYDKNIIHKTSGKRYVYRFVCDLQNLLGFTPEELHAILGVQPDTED
In short: as §1

[14] = target: T9, SPDEF (Homo sapiens, UniProt O95238 1-335); conditions: protein: recombinant; tags: N-terminal GST; dsDNA, one strand shown
T9 sequence: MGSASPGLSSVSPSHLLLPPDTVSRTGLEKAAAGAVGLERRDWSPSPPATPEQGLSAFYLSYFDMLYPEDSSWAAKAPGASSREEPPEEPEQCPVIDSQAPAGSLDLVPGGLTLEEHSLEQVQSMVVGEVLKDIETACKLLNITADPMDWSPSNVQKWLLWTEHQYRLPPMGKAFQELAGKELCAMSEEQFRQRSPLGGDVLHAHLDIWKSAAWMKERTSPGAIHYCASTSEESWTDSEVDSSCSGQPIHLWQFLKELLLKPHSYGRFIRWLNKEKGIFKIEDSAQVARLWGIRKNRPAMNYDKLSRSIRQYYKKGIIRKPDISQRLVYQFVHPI
In short: as §1

[15] = target: T10, ETV7 (Homo sapiens, UniProt Q9Y603 1-341); conditions: protein: recombinant; tags: N-terminal GST; dsDNA, one strand shown
T10 sequence: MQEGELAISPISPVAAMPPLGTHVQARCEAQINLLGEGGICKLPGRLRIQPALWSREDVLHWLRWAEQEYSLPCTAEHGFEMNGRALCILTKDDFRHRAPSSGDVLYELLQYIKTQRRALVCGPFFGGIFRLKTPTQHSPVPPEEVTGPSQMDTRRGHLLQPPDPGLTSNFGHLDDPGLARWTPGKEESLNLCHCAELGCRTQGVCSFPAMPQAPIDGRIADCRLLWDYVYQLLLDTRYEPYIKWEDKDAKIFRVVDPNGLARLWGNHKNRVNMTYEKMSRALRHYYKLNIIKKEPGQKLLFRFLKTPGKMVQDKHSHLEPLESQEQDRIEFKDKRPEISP
In short: as §1

[16] = target: T11, ELF5 (Homo sapiens, UniProt Q9UKW6-2 1-255); conditions: protein: recombinant; tags: N-terminal GST; dsDNA, one strand shown
T11 sequence: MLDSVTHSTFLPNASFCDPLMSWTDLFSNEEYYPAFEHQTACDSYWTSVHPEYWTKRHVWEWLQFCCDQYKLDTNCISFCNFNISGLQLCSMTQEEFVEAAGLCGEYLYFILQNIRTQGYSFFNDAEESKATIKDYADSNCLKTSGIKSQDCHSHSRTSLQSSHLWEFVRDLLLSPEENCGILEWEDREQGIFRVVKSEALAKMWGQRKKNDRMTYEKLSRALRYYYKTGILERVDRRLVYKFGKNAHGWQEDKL
In short: as §1

[17] = target: T12, ETV3 (Homo sapiens, UniProt P41162-2 1-143); conditions: protein: recombinant; tags: N-terminal GST; dsDNA, one strand shown
T12 sequence: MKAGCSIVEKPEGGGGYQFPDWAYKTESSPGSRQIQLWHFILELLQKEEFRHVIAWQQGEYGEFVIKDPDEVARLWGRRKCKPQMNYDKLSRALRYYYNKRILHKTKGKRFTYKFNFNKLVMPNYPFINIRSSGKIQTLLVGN
In short: as §1

[18] = target: ETV6 (Homo sapiens, UniProt P41212 1-452); conditions: protein: recombinant; tags: N-terminal GST; dsDNA, one strand shown
ETV6, sequence (P41212 whole entry): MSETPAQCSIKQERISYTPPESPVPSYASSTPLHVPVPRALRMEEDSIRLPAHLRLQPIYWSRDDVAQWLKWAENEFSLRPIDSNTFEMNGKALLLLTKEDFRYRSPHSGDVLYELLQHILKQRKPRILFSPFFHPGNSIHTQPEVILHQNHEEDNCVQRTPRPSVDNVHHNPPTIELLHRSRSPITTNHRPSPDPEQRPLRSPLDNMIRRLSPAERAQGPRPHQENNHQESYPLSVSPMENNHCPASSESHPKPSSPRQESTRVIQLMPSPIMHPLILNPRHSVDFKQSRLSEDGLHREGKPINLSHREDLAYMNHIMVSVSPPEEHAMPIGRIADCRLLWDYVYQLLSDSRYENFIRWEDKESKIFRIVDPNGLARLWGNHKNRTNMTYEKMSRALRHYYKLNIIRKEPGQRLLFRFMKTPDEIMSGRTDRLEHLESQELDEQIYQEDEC
In short: as §1

## TCTGCG
[1]
  binding signal: 1.22 fold enrichment (6-mer frequency, TF over GST control)
[2]
  binding signal: 1.22 fold enrichment (6-mer frequency, TF over GST control)
[3]
  binding signal: 1.15 fold enrichment (6-mer frequency, TF over GST control)
[4]
  binding signal: 1.24 fold enrichment (6-mer frequency, TF over GST control)
[5]
  binding signal: 1.2 fold enrichment (6-mer frequency, TF over GST control)
[6]
  binding signal: 1.14 fold enrichment (6-mer frequency, TF over GST control)
[7]
  binding signal: 1.19 fold enrichment (6-mer frequency, TF over GST control)
[8]
  binding signal: 1.31 fold enrichment (6-mer frequency, TF over GST control)
[9]
  binding signal: 1.09 fold enrichment (6-mer frequency, TF over GST control)
[10]
  binding signal: 1.45 fold enrichment (6-mer frequency, TF over GST control)
[11]
  binding signal: 1.07 fold enrichment (6-mer frequency, TF over GST control)
[12]
  binding signal: 1.23 fold enrichment (6-mer frequency, TF over GST control)
[13]
  binding signal: 1.17 fold enrichment (6-mer frequency, TF over GST control)
[14]
  binding signal: 1.21 fold enrichment (6-mer frequency, TF over GST control)
[15]
  binding signal: 1.09 fold enrichment (6-mer frequency, TF over GST control)
[16]
  binding signal: 1.15 fold enrichment (6-mer frequency, TF over GST control)
[17]
  binding signal: 1.16 fold enrichment (6-mer frequency, TF over GST control)
[18]
  binding signal: 1.14 fold enrichment (6-mer frequency, TF over GST control)
